The text below walks through data of paper PMC8384837, “Expanding the binding specificity for RNA recognition by a PUF domain”.

What all share (test): yeast three-hybrid, YBZ-1, SC-Leu-His + 0.5 mM 3-AT, 4 days
Details in all cases: tags: N-Gal4 AD-HA kept; label: inside an RPR1-promoter hybrid RNA with tandem MS2 sites; ssRNA

In one test the target is PUM1 PUF domain R5-ARK (Homo sapiens, UniProt Q14671 828-1176, C1007A;Q1011K). In a few lines:
(§1)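 The interaction score is the logarithmic change in variant frequency from input to selection. It uses log2, with a pseudocount of 1 for absent variants, and frequencies came from PCR-amplified, Illumina-sequenced repeat regions. The libraries were Pumilio-1 PUF domains randomized at the three base-contacting residues per repeat, co-expressed with matching RNA elements in strain YBZ-1 (LexA–MS2 coat fusion, HIS3 reporter). Plating lasted four days on SC-Leu (input) or SC-Leu-His + 0.5 mM 3-AT (selection).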

Another test has as its target PUM1 PUF domain R5-LHI (Homo sapiens, UniProt Q14671 828-1176, C1007L;R1008H;Q1011I). In a few lines: as §1
A further test deals with PUM1 PUF domain R2-MWG (Homo sapiens, UniProt Q14671 828-1176, N899M;Y900W;Q903G). In outline:
as §1

In another test the target is PUM1 PUF domain R2-SWF (Homo sapiens, UniProt Q14671 828-1176, N899S;Y900W;Q903F). In a few lines: as §1
In a further test the target is PUM1 PUF domain R1-RSQ (Homo sapiens, UniProt Q14671 828-1176, S863R;R864S). In a few lines: as §1
A further test deals with PUM1 PUF domain R1-SWR (Homo sapiens, UniProt Q14671 828-1176, R864W;Q867R). In outline: as §1
The target of the next test is PUM1 PUF domain R7-RCR (Homo sapiens, UniProt Q14671 828-1176, S1079R;N1080C;E1083R). In outline: as §1
The next test concerns the target PUM1 PUF domain R8-HFT (Homo sapiens, UniProt Q14671 828-1176, N1122H;Y1123F;Q1126T). In a few lines: as §1
A further test addresses PUM1 PUF domain R5-NGR (Homo sapiens, UniProt Q14671 828-1176, C1007N;R1008G;Q1011R). In a few lines: as §1
A further test has as its target PUM1 PUF domain R4-LNC (Homo sapiens, UniProt Q14671 828-1176, N971L;H972N;Q975C). In outline:
as §1

A further test deals with PUM1 PUF domain R4-WAV (Homo sapiens, UniProt Q14671 828-1176, N971W;H972A;Q975V). In outline: as §1
Sequence of PUM1 PUF domain R4-WAV (Q14671 828-1176 N971W/H972A/Q975V): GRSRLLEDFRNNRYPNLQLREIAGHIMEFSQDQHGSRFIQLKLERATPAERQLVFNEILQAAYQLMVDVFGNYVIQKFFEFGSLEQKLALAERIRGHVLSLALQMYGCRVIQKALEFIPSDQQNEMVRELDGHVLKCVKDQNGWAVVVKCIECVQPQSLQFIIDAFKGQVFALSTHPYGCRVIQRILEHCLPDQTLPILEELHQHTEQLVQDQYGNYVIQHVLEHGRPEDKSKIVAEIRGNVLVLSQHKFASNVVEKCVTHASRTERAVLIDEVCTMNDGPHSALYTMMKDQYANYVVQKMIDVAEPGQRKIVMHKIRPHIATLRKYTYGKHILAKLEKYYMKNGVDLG
The target of another test is PUM1 PUF domain R8-QWK (Homo sapiens, UniProt Q14671 828-1176, N1122Q;Y1123W;Q1126K). In a few lines:
as §1

A further test addresses PUM1 PUF domain R3-RMW (Homo sapiens, UniProt Q14671 828-1176, C935R;R936M;Q939W). In outline:
as §1

The target in the next test is PUM1 PUF domain R3-RSR (Homo sapiens, UniProt Q14671 828-1176, C935R;R936S;Q939R). In a few lines:
as §1

Another test has as its target PUM1 PUF domain R3-MRW (Homo sapiens, UniProt Q14671 828-1176, C935M;Q939W). In outline: as §1
A further test concerns the target T1, PUM1 PUF domain R6-LWT (Homo sapiens, UniProt Q14671 828-1176, N1043L;Y1044W;Q1047T).
T1 sequence: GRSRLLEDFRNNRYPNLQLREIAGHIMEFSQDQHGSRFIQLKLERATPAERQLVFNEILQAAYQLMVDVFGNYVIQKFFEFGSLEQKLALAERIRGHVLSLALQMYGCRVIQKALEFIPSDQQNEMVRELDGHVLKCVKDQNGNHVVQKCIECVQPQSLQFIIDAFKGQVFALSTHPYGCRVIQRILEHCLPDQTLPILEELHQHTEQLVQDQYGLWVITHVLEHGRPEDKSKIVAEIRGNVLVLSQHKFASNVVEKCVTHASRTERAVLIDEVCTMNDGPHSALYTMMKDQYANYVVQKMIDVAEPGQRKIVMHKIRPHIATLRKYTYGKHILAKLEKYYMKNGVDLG
In a few lines:
as §1

Another test has as its target PUM1 PUF domain R4-AHV (Homo sapiens, UniProt Q14671 828-1176, N971A;Q975V). In outline:
as §1

Another test has as its target PUM1 PUF domain R4-PYF (Homo sapiens, UniProt Q14671 828-1176, N971P;H972Y;Q975F). In a few lines: as §1
A further test concerns the target PUM1 PUF domain R5-RYP (Homo sapiens, UniProt Q14671 828-1176, C1007R;R1008Y;Q1011P). In outline:
as §1

For the next test, the target named is PUM1 PUF domain R3-FSN (Homo sapiens, UniProt Q14671 828-1176, C935F;R936S;Q939N). In outline: as §1

For “GGCUAGAACUAGUGGAUCCCCCGGCGCCCGGCGGCUCGAGCCCGGGUAAGUGUUAAUAGUCUGCAUGCCGCCGGGCGCCAUGCCUGCAGGUCGACUCUAGAAAACAUG”, the binding signal with PUM1 PUF domain R5-ARK was 3.13 log2 enrichment (interaction score); with PUM1 PUF domain R5-LHI, 3.78 log2 enrichment (interaction score).
Regarding “GGCUAGAACUAGUGGAUCCCCCGGCGCCCGGCGGCUCGAGCCCGGGUAAGUGUAAAAAGUCUGCAUGCCGCCGGGCGCCAUGCCUGCAGGUCGACUCUAGAAAACAUG”, the figures for the binding signal with PUM1 PUF domain R2-MWG and in the test with PUM1 PUF domain R2-SWF were 1.87 log2 enrichment (interaction score) and 2.22 log2 enrichment (interaction score), respectively.
Turning to “GGCUAGAACUAGUGGAUCCCCCGGCGCCCGGCGGCUCGAGCCCGGGUAAGUGUAAAUUGUCUGCAUGCCGCCGGGCGCCAUGCCUGCAGGUCGACUCUAGAAAACAUG”, the values for the binding signal with PUM1 PUF domain R1-RSQ and in the test with PUM1 PUF domain R1-SWR were 5.08 log2 enrichment (interaction score) and 0.84 log2 enrichment (interaction score), respectively.
In the case of “GGCUAGAACUAGUGGAUCCCCCGGCGCCCGGCGGCUCGAGCCCGGGUAAGUUUAAAUAGUCUGCAUGCCGCCGGGCGCCAUGCCUGCAGGUCGACUCUAGAAAACAUG”, the binding signal in the test with PUM1 PUF domain R7-RCR is 5.68 log2 enrichment (interaction score).
In the case of “GGCUAGAACUAGUGGAUCCCCCGGCGCCCGGCGGCUCGAGCCCGGGUAAGCGUAAAUAGUCUGCAUGCCGCCGGGCGCCAUGCCUGCAGGUCGACUCUAGAAAACAUG”, the binding signal in the test with PUM1 PUF domain R8-HFT is 3.48 log2 enrichment (interaction score).
In the case of “GGCUAGAACUAGUGGAUCCCCCGGCGCCCGGCGGCUCGAGCCCGGGUAAGUGUCAAUAGUCUGCAUGCCGCCGGGCGCCAUGCCUGCAGGUCGACUCUAGAAAACAUG”, the figures for the binding signal with PUM1 PUF domain R5-ARK, with PUM1 PUF domain R5-NGR and with PUM1 PUF domain R5-LHI were 0.39 log2 enrichment (interaction score), 2.58 log2 enrichment (interaction score) and 0.32 log2 enrichment (interaction score), respectively.
Turning to “GGCUAGAACUAGUGGAUCCCCCGGCGCCCGGCGGCUCGAGCCCGGGUAAGUGUAUAUAGUCUGCAUGCCGCCGGGCGCCAUGCCUGCAGGUCGACUCUAGAAAACAUG”, the binding signal was 2.66 log2 enrichment (interaction score) in the test with PUM1 PUF domain R4-LNC and 5.71 log2 enrichment (interaction score) in the test with PUM1 PUF domain R4-WAV.
In the case of “GGCUAGAACUAGUGGAUCCCCCGGCGCCCGGCGGCUCGAGCCCGGGUAAGGGUAAAUAGUCUGCAUGCCGCCGGGCGCCAUGCCUGCAGGUCGACUCUAGAAAACAUG”, the binding signal with PUM1 PUF domain R8-QWK was 3.09 log2 enrichment (interaction score).
For “GGCUAGAACUAGUGGAUCCCCCGGCGCCCGGCGGCUCGAGCCCGGGUAAGUCUAAAUAGUCUGCAUGCCGCCGGGCGCCAUGCCUGCAGGUCGACUCUAGAAAACAUG”, the binding signal with PUM1 PUF domain R7-RCR was 4.6 log2 enrichment (interaction score).
On to “GGCUAGAACUAGUGGAUCCCCCGGCGCCCGGCGGCUCGAGCCCGGGUAAGUGUAAUUAGUCUGCAUGCCGCCGGGCGCCAUGCCUGCAGGUCGACUCUAGAAAACAUG”, for which the binding signal in the test with PUM1 PUF domain R3-RMW is 2.28 log2 enrichment (interaction score); with PUM1 PUF domain R3-RSR, 3.41 log2 enrichment (interaction score); in the test with PUM1 PUF domain R3-MRW it was 2.07 log2 enrichment (interaction score).
As for “GGCUAGAACUAGUGGAUCCCCCGGCGCCCGGCGGCUCGAGCCCGGGUAAGUGUACAUAGUCUGCAUGCCGCCGGGCGCCAUGCCUGCAGGUCGACUCUAGAAAACAUG”, the binding signal in the test with PUM1 PUF domain R4-WAV is 2.23 log2 enrichment (interaction score).
“GGCUAGAACUAGUGGAUCCCCCGGCGCCCGGCGGCUCGAGCCCGGGUAAGUGUAAAGAGUCUGCAUGCCGCCGGGCGCCAUGCCUGCAGGUCGACUCUAGAAAACAUG”: in the test with PUM1 PUF domain R2-MWG, the binding signal is 3.95 log2 enrichment (interaction score).
Turning to “GGCUAGAACUAGUGGAUCCCCCGGCGCCCGGCGGCUCGAGCCCGGGUAAGUGUAAAUAGUCUGCAUGCCGCCGGGCGCCAUGCCUGCAGGUCGACUCUAGAAAACAUG”, the binding signal with PUM1 PUF domain R8-QWK is 2.09 log2 enrichment (interaction score); with PUM1 PUF domain R6-LWT, 6.06 log2 enrichment (interaction score); with PUM1 PUF domain R4-AHV, 4.52 log2 enrichment (interaction score); in the test with PUM1 PUF domain R4-PYF, 7.96 log2 enrichment (interaction score); with PUM1 PUF domain R4-WAV, 2.33 log2 enrichment (interaction score); in the test with PUM1 PUF domain R5-RYP, 2.37 log2 enrichment (interaction score). Further, the binding signal with PUM1 PUF domain R2-SWF was 1.61 log2 enrichment (interaction score).
In the case of “GGCUAGAACUAGUGGAUCCCCCGGCGCCCGGCGGCUCGAGCCCGGGUAAGUGUAAGUAGUCUGCAUGCCGCCGGGCGCCAUGCCUGCAGGUCGACUCUAGAAAACAUG”, the binding signal with PUM1 PUF domain R3-FSN was 2.79 log2 enrichment (interaction score); with PUM1 PUF domain R3-MRW it was 5.09 log2 enrichment (interaction score).
In the case of “GGCUAGAACUAGUGGAUCCCCCGGCGCCCGGCGGCUCGAGCCCGGGUAAGUGAAAAUAGUCUGCAUGCCGCCGGGCGCCAUGCCUGCAGGUCGACUCUAGAAAACAUG”, in the test with PUM1 PUF domain R6-LWT, the binding signal was 2.9 log2 enrichment (interaction score).
For “GGCUAGAACUAGUGGAUCCCCCGGCGCCCGGCGGCUCGAGCCCGGGUAAGUGUAAAUCGUCUGCAUGCCGCCGGGCGCCAUGCCUGCAGGUCGACUCUAGAAAACAUG”, the results for the binding signal in the test with PUM1 PUF domain R1-RSQ and with PUM1 PUF domain R1-SWR were 4.74 log2 enrichment (interaction score) and 3.04 log2 enrichment (interaction score), respectively.
